# Screens: PubChem, NMMLSC
# The list is not random: actives were taken first. Their share in the collection is about 3.5%.
# Autofluor counter = flagged as autofluorescent in microsphere protease counterscreen. compound autofluorescence counterscreen, microsphere flow cytometry; hits give high values. fluorescence intensity (no concentration beside the values). 360,000 compounds, 3.1% hits. AID 624483; in the data active = fluorescence intensity above about 16000; inconclusive = no clear call, values can overlap the other calls
# Anthrax LF inh2 = anthrax lethal factor protease inhibition. inhibition, % at 10 µM. P15917. multiplex microsphere protease cleavage assay, LF. AID 588501. 360,000 compounds, 0.12% hits; also: plate controls were buffer without enzyme for full effect and enzyme alone for no effect
# BoNT-A LC inh2 = BoNT A light chain protease inhibition. multiplex microsphere protease substrate cleavage, flow cytometry. inhibition, % at 10 µM. 360,000 compounds, 0.17% hits. AID 588499; also: plate controls were buffer without enzyme for full effect and enzyme alone for no effect
# BoNT-F LC inh = BoNT F light chain protease inhibition; 360,000 compounds, 0.22% hits; Multiplex microsphere protease cleavage assay, flow cytometry; inhibition, % at 10 µM; AID 588497; in the data active = inhibition above about 35%, passing the limit was not always enough; inconclusive = no clear call, values can overlap the other calls; also: plate controls were buffer without enzyme for full effect and enzyme alone for no effect
# Active calls of the source: *; ? = inconclusive; ! = not confirmed by another sample. Rule as the data show it, unless noted: active = inhibition above about 30%; inconclusive = no clear call, values can overlap the other calls; inactive = below that.
SMILES,Autofluor counter,Anthrax LF inh2,BoNT-A LC inh2,BoNT-F LC inh
CCOc1ccc(C(=O)OCC(=O)Nc2nc(OC)cc(OC)n2)cc1OCC,23423*,-2,?,-2
CC(C)(C)C(Cn1ccnc1)NC(=O)c1ccc2nc(C3CC3)oc2c1 (stereo not drawn),5595,-2,-2,-6
COc1cc(C(=O)Nc2ccc(C)cc2)c(-n2cnnn2)cc1OC,4065,2,0,5
CCOC(=O)C1=C(C)N(c2ccc(C)cc2)C(=O)/C1=C\c1cccs1,16417*,-4,-1,-4
O=C(NCc1cccc(Cl)c1)c1ccco1,22733*,0,-1,-2
CSc1nc(NCCN(C)C)c2sc3nc(-c4ccco4)c4c(c3c2n1)CCC4,4150,-2,6,-6
CN=C1SC(CC(=O)Nc2ccc(N3CCOCC3)cc2)C(=O)N1C (stereo not drawn),25216*,-1,?,-8
CCCC(=O)Nc1ccccc1NC(=O)C1CCCCC1,23241*,2,1,2
C[C@@H]1CN([C@@H](C)CO)C(=O)CCCn2nncc2CO[C@@H]1CN(C)S(=O)(=O)c1cccc(C#N)c1,3626,0,0,-3
S=C(NC1CCCCC1)c1ccc2c(c1)OCO2,20422*,-2,5,5
O=C(CCC1CCCCC1)NCc1ccccn1,7540,-5,-1,4
CCOC(=O)C1CCN(C(=O)CN(c2ccc3c(c2)OCCO3)S(C)(=O)=O)CC1,22882*,-10,-1,0
CCn1cc(C(=O)NCCN(C)CCc2ccccc2)c(=O)c2cc(S(=O)(=O)N(C)C)ccc21,22712*,-2,-1,-3
COc1ccccc1NC(=O)COC(=O)c1ccc(N2CCCC2=O)cc1,7887,-1,1,2
CC(C)Oc1ccc(C(=O)NC2(C(F)(F)F)N=C3SCCN3C2=O)cc1 (stereo not drawn),20653*,0,?,-3
CCn1c(SCC(=O)c2ccc(Br)cc2)nnc1C(C)NC(=O)Cc1ccc(OC)cc1 (stereo not drawn),17649*,-10,-4,-5
Fc1ccc(CNC2CN3CCC2CC3)cc1 (stereo not drawn),3452,-8,1,-11
CC(NC(=O)c1cccc(F)c1)C(c1cccs1)N1CCN(C)CC1 (stereo not drawn),23669*,1,-5,-5
COCC1CCCC1OS(N)(=O)=O (stereo not drawn),3038,-2,-1,0
CCc1ccc(OCCNC(=O)c2cc(SC)ccc2Cl)cc1,23443*,0,0,-2
CCN1CCN(CCNC(=O)CCCCCn2c(=O)[nH]c3cc(C(=O)OC)ccc3c2=O)CC1,23054*,-2,-2,-3
CSc1nc(C)cc(OCC(=O)n2nc(C)cc2C)n1,23438*,-5,?,0
Cc1cc(C(=O)N2CCN(c3ccccc3Cl)CC2)c(C)o1,3680,5,2,6
O=C1NC(=O)/C(=C\c2cn(CC(=O)N3CCOCC3)c3ccccc23)S1,5763,-2,1,4
O=C(Nc1cccc(C(F)(F)F)c1)c1ccc2nc(N3C(=O)CCC3=O)sc2c1,22304*,-2,1,2
SMILES,Autofluor counter,Anthrax LF inh2,BoNT-A LC inh2,BoNT-F LC inh
CCOC(=O)Nc1ccc2c(c1)Nc1ccccc1S2,20181*,-2,?,-4
COC(=O)c1c(S(N)(=O)=O)c2ccccc2n1C,21700*,-3,-2,-5
O=C(CN1CCCCC1)Nc1cccc(Oc2ccccc2)c1,23011*,1,-2,-6
CCOc1cc(S(=O)(=O)NCc2ccccc2)c(OCC)cc1-n1cnnn1,21889*,-2,?,5
Cc1ccc(C)c(NC(=S)NNC(=O)c2csc3c2CCCC3)c1,16276*,0,0,1
COc1ccc2c3c([nH]c2c1)C1(NCC3)C(=O)Nc2ccccc21 (stereo not drawn),4494,-2,-1,-13
Cc1c(C(=O)NCc2ccc3c(c2)OCO3)oc2ccccc12,20346*,-9,4,3
COc1ccc(NC(=O)CSc2nc3ccccc3c(=O)n2CCC(=O)N2CCCCC2)cc1,21679*,1,0,-1
CSc1ccccc1NC(=O)CN(c1cccc(C)c1)S(C)(=O)=O,23782*,1,-4,-6
CCN1CCN(C(=O)c2ccc(Cl)c(S(=O)(=O)N(C)c3ccccc3)c2)CC1,?,-2,4,-3
COc1ccccc1NC(=O)Cc1nnc(SCC(=O)c2ccccc2)n1C,3485,-1,-2,-10
COc1ccc(-c2nc3ccccc3c(=O)n2-c2cccnc2)cc1,22591*,0,?,-2
C=CCNc1nc(N(c2ccccc2)c2ccccc2)nc(-n2ccnc2)n1,20613*,0,-3,-6
CCc1c(C)sc(NC(=O)c2cc(C)on2)c1C#N,6711,-4,2,11
CC(C)CNC(=O)C1C2C=CC(C2)C1C(=O)O (stereo not drawn),20356*,3,?,-2
COc1cccc(CN2CCN(Cc3cccc(F)c3)CC2)c1,3451,3,-2,24
CSc1ccc(NC(=O)CC(C)=O)cc1,22536*,-2,0,2
O=C(O)c1cccc(S(=O)(=O)Nc2cccc(S(=O)(=O)N3CCCC3)c2)c1,9138,-3,-1,-4
Cc1c(NC(=O)c2ccc(N(C)S(C)(=O)=O)cc2)c(=O)n(-c2ccccc2)n1C,6194,-5,-2,-15
Cc1nn(Cc2ccccc2)c(Cl)c1C(=O)NCCc1ccccc1,2109,-2,0,-4
COC(=O)c1ccc(-n2cncn2)c([N+](=O)[O-])c1,?,-12,-2,-3
COCCCNC(=S)Nc1ccc(S(=O)(=O)Nc2cc(OC)nc(OC)n2)cc1,4279,-3,0,9
O=C(c1cnc2ccccn2c1=O)N1CCCc2ccccc21,17332*,-6,9,10
CC(C)NC(=O)NC(=O)CSc1ncc(C(F)(F)F)cc1Cl,22963*,0,-2,-3
CCCC(=O)C1=C(O)C(C(=O)OC)C(C)(C)CC1=Nc1ccc(C)cc1 (stereo not drawn),3386,-3,0,-10
SMILES,Autofluor counter,Anthrax LF inh2,BoNT-A LC inh2,BoNT-F LC inh
CC(C)NC(=O)COc1ccc(S(=O)(=O)N2CCCC2)cc1,4100,-10,-2,-8
CS(=O)(=O)N1CCN(C(=O)c2ccncc2)CC1,3022,-10,0,3
COc1ccccc1OCC(=O)Nc1ccc(NC(=O)COc2ccccc2OC)cc1,4387,-7,1,-1
Cc1cc(NC(=O)c2cc(-c3ccco3)on2)n(-c2ccccc2)n1,23364*,-3,-1,0
O=C(CC1SC2=NCCN2C1=O)Nc1ccc(Br)cc1 (stereo not drawn),21829*,0,-4,-2
CCOC(=O)Nc1ccc2c(c1)N(C(=O)CCN(CC)CC)c1ccccc1S2=O (stereo not drawn),3747,-4,-2,13
